SMILES strings stand for the structures. Active and inactive are the calls of the source. How the source made its calls: active means hit-call score of the fitted dose curve at least 0.9, where 1 is the maximum; inactive means score below 0.9.

This note sets out measurements from PubChem BioAssay (EPA / NIEHS).

Chain of Transcription factor Sp1 (Homo sapiens) (P08047 whole entry, looked up, the tested form may be a part): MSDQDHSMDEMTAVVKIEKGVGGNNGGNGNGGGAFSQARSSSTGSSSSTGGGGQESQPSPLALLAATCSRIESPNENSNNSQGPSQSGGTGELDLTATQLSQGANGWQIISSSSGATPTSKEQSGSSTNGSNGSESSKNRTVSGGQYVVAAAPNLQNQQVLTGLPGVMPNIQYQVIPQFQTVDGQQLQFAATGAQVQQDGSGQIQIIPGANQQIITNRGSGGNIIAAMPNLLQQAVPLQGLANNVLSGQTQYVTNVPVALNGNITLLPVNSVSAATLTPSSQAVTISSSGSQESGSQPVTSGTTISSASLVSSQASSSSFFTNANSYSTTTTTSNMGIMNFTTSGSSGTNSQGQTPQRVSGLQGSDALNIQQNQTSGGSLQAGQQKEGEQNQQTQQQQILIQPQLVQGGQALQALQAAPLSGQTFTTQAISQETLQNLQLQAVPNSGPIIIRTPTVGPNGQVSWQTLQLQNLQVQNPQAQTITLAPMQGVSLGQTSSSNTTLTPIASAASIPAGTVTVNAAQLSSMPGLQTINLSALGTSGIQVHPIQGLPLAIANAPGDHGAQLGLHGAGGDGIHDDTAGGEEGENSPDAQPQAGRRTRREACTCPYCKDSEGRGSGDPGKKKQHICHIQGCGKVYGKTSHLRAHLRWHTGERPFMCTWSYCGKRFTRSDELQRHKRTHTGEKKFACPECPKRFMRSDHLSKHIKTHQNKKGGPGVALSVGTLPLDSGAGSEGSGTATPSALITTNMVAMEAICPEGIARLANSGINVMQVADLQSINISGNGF

System in one experiment: not listed separately
In words: ATG_Sox_CIS: Attagene CIS-FACTORIAL HepG2 Assay for human SRY-box transcription factor (SOX) (AID 2282960). The following applies: HepG2 Attagene cis-factorial SOX reporter, mRNA; actives raise or lower the signal. The procedure, abridged: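 Gain- or loss-of-signal endpoint, fitted bidirectionally with DMSO as negative control. Based on reporter mRNA from transfected HepG2 cells harvested 24 h post-treatment and quantified via RT-PCR and capillary electrophoresis.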
As to `O=c1cc(-c2ccccc2)oc2ccc3ccccc3c12`, the call was inactive.

For `O=C(Nc1ccc(Cl)c(Cl)c1)c1cc(Cl)cc(Cl)c1O`, the compound was classed as inactive.

For the compound `c1ccc2c(c1)CCC2`, the compound was called inactive.

For `O=C1Cc2ccccc2N1c1c(Cl)cccc1Cl`, the compound was classed as inactive.

In the case of `Clc1ccc(Nc2nnc(Cc3ccncc3)c3ccccc23)cc1`, the outcome was inactive.

In the case of `Brc1cc(Br)c(Oc2c(Br)cc(Br)c(Br)c2Br)cc1Br`, the result was inactive.

With `C=CC(=O)OCCC(F)(F)C(F)(F)C(F)(F)C(F)(F)C(F)(F)C(F)(F)F`, the compound was classed as inactive.

In the case of `O=C(C=C(O)C(F)(F)F)C(F)(F)F`, the compound was called inactive.

For `Nc1cc(Cl)c(-c2cc(Cl)c(N)cc2Cl)cc1Cl`, the concentration at half-maximal activity (AC50) (commonly the concentration giving half of the maximal activity seen) is 10.5 µM (active).

Consider `CCC(=O)C=Cc1ccc(OC)cc1`, for which the half-maximal activity concentration (AC50) was 70.4 µM (active).

`COC(O)c1ccccc1` (stereo unspecified): the result was inactive.

For `CC1CCC(C(=O)O)CC1` (stereo unspecified), the compound was called inactive.

`CC1CNCC(C)O1` (stereo unspecified): the result was inactive.

For the compound `Cc1ccc(N=Nc2c(O)ccc3ccccc23)c(C)c1`, the compound was called inactive.

With `Nc1ccc(O)c(C(=O)O)c1`, the result was inactive.

With `Cc1[nH]nc2c1N=C(c1ccccc1Cl)c1cc([N+](=O)[O-])ccc1N2`, the compound was classed as inactive.

As to `O=C(O)C(=O)O`, the compound was called inactive.

For the compound `CCc1cccc(CC)c1N(COC)C(=O)CS(=O)(=O)O`, the outcome was inactive.

Turning to `Clc1ccc2c(Cl)ccnc2c1`, the result was inactive.

In the case of `COC1=CC(=O)C[C@@H](C)[C@]12Oc1c(Cl)c(OC)cc(OC)c1C2=O`, the call was inactive.

For the compound `O=C(Nc1cccc([N+](=O)[O-])c1)c1cc2ccccc2cc1O`, the result was inactive.

In the case of `CCc1cccc(CC)c1NC(=O)C(=O)O`, the compound was called inactive.

In the case of `O=CC(F)(F)C(F)(F)C(F)(F)F`, the compound was called inactive.

As for `CCCCCCc1ccc(N)cc1`, the compound was classed as inactive.

For `COc1cccc(O)c1`, the outcome was inactive.

In the case of `FC(F)(F)C1(F)C(F)(F)C(F)(F)C(F)(F)C1(F)F`, the outcome was inactive.

Turning to `C=CC(=O)OCCC(F)(F)C(F)(F)C(F)(F)C(F)(F)C(F)(F)C(F)(F)C(F)(F)C(F)(F)F`, the compound was classed as inactive.

Consider `CCCCCc1ccc(O)cc1`, for which the result was inactive.

For the compound `O=C1OC(=O)c2cc(-c3ccc4c(c3)C(=O)OC4=O)ccc21`, the compound was called inactive.

`FC(F)(F)C(F)(F)C(F)(F)C(F)(F)I`: the compound was called inactive.

Consider `OCCN1CN(CCO)CN(CCO)C1`, for which the AC50 was 150 µM (active).

With `Oc1c(Cl)cc(Cl)cc1Sc1cc(Cl)cc(Cl)c1O`, the outcome was inactive.

`COc1cc([N+](=O)[O-])ccc1N`: the call was inactive.

As for `CC(C)(c1ccc(Oc2ccc(N)cc2)cc1)c1ccc(Oc2ccc(N)cc2)cc1`, the compound was called inactive.

Regarding `CCCC=O`, the call was inactive.

Turning to `CCCCCCCCC(C)=O`, the compound was called inactive.

Take `NC(C(F)(F)F)C(F)(F)F`: the compound was called inactive.

Regarding `Cc1ccc(C)c(S(=O)(=O)O)c1`, the result was inactive.

A further experiment has as its target Transcription factor Sp1 (Homo sapiens) (UniProt P08047). In words: ATG_Sp1_CIS: Attagene CIS-FACTORIAL HepG2 Assay for human Specificity Protein 1 (Sp1) (AID 2282961). To be noted: HepG2 Sp1 cis-reporter transcription, actives raise or lower the signal. A digest of the protocol:
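Endpoint reflects endogenous Sp1 transcriptional activity, not an exogenous fusion protein: HepG2 cells with transfected cis-regulated reporters, 24 h dosing, RT-PCR/capillary electrophoresis mRNA read-out, DMSO-normalised bidirectional fit.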
In the case of `O=c1cc(-c2ccccc2)oc2ccc3ccccc3c12`, the call was inactive.

As for `O=C(Nc1ccc(Cl)c(Cl)c1)c1cc(Cl)cc(Cl)c1O`, the compound was called inactive.

As to `c1ccc2c(c1)CCC2`, the outcome was inactive.

As for `O=C1Cc2ccccc2N1c1c(Cl)cccc1Cl`, the result was inactive.

On to `Clc1ccc(Nc2nnc(Cc3ccncc3)c3ccccc23)cc1`, for which the outcome was inactive.

For the compound `Brc1cc(Br)c(Oc2c(Br)cc(Br)c(Br)c2Br)cc1Br`, the compound was called inactive.

On to `C=CC(=O)OCCC(F)(F)C(F)(F)C(F)(F)C(F)(F)C(F)(F)C(F)(F)F`, for which the compound was called inactive.

For the compound `O=C(C=C(O)C(F)(F)F)C(F)(F)F`, the compound was called inactive.

Take `Nc1cc(Cl)c(-c2cc(Cl)c(N)cc2Cl)cc1Cl`: the AC50 was 15.9 µM (active).

For the compound `CCC(=O)C=Cc1ccc(OC)cc1`, the outcome was inactive.

As for `COC(O)c1ccccc1` (stereo unspecified), the compound was classed as inactive.

`CC1CCC(C(=O)O)CC1` (stereo unspecified): the compound was classed as inactive.

For the compound `CC1CNCC(C)O1` (stereo unspecified), the compound was classed as inactive.

For the compound `Cc1ccc(N=Nc2c(O)ccc3ccccc23)c(C)c1`, the result was inactive.

Take `Nc1ccc(O)c(C(=O)O)c1`: the call was inactive.

On to `Cc1[nH]nc2c1N=C(c1ccccc1Cl)c1cc([N+](=O)[O-])ccc1N2`, for which the half-maximal activity concentration (AC50) was 0.357 µM (active).

With `O=C(O)C(=O)O`, the compound was called inactive.

Consider `CCc1cccc(CC)c1N(COC)C(=O)CS(=O)(=O)O`, for which the compound was classed as inactive.

For the compound `Clc1ccc2c(Cl)ccnc2c1`, the compound was called inactive.

Consider `COC1=CC(=O)C[C@@H](C)[C@]12Oc1c(Cl)c(OC)cc(OC)c1C2=O`, for which the compound was classed as inactive.

In the case of `O=C(Nc1cccc([N+](=O)[O-])c1)c1cc2ccccc2cc1O`, the compound was called inactive.

Take `CCc1cccc(CC)c1NC(=O)C(=O)O`: the result was inactive.

For `O=CC(F)(F)C(F)(F)C(F)(F)F`, the compound was called inactive.

`CCCCCCc1ccc(N)cc1`: the result was inactive.

In the case of `COc1cccc(O)c1`, the compound was classed as inactive.

On to `FC(F)(F)C1(F)C(F)(F)C(F)(F)C(F)(F)C1(F)F`, for which the outcome was inactive.

`C=CC(=O)OCCC(F)(F)C(F)(F)C(F)(F)C(F)(F)C(F)(F)C(F)(F)C(F)(F)C(F)(F)F`: the result was inactive.

`CCCCCc1ccc(O)cc1`: the result was inactive.

Turning to `O=C1OC(=O)c2cc(-c3ccc4c(c3)C(=O)OC4=O)ccc21`, the result was inactive.

For `FC(F)(F)C(F)(F)C(F)(F)C(F)(F)I`, the result was inactive.

In the case of `OCCN1CN(CCO)CN(CCO)C1`, the concentration at half-maximal activity (AC50) is 144 µM (active).

Regarding `Oc1c(Cl)cc(Cl)cc1Sc1cc(Cl)cc(Cl)c1O`, the result was inactive.

As to `COc1cc([N+](=O)[O-])ccc1N`, the compound was called inactive.

With `CC(C)(c1ccc(Oc2ccc(N)cc2)cc1)c1ccc(Oc2ccc(N)cc2)cc1`, the outcome was inactive.

As for `CCCC=O`, the compound was called inactive.

As for `CCCCCCCCC(C)=O`, the compound was called inactive.

Consider `NC(C(F)(F)F)C(F)(F)F`, for which the outcome was inactive.

With `Cc1ccc(C)c(S(=O)(=O)O)c1`, the compound was called inactive.
